# Source: PubChem
# VACV mCherry inh: inhibitors of vaccinia virus infection (mCherry reporter signal); Vaccinia virus mCherry reporter infection, fluorescence; Potency, µM (titrated, usually from 36.5 µM), for the others: at the highest dose activity change, negative = inhibition, hits mostly inhibitors; hit rate 0.63% among 310,000; calls by dose curve; tested in A549 cells; note: potency is the fitted concentration of half-maximal effect; nearly all actives have a fitted effect of over 35% in size
# LASV entry inh: Lassa virus entry inhibition. hit rate 1.2% among 300,000. AID 540256. Lassa virus pseudotype entry inhibition, cell reporter. Potency, µM (titrated, usually from 37.9 µM), for inactives: top-dose activity change, negative = inhibition, most hits filed as inhibitors; calls by dose curve; tested in HEK293 cells; note: potency is the fitted concentration of half-maximal effect; nearly all actives have a fitted effect of over 50% in size
# HCMV antiviral: human cytomegalovirus inhibition; AID 1259415; HFF cells, HCMV-luciferase reporter, 72 h; active compounds read low; hit rate 4.5% among 410,000; activity change, negative = inhibition, % at 57.5 µM; in the data active = activity change below about -60%; inconclusive = no clear call, values can overlap the other calls; inactive = above about -39%
#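 Two compound doses tested in HFFs infected with HCMV-luciferase, MOI 1 PFU/cell, 72 h at 37C. Lysate luminescence read with OneGlo; data normalized against buffer-only and 10uM Salinomycin inhibitor controls.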
# MARV entry inh: blocks Marburg virus binding to or entry into cells | Marburg virus pseudotyped entry inhibition, cell reporter | Potency, µM (highest dose often 37.8 µM), for inactives: top-dose activity change, negative = inhibition, most hits filed as inhibitors | hit rate 1.8% among 300,000; calls by dose curve; tested in HEK293 cells; note: potency is the fitted concentration of half-maximal effect
# Vaccinia Venus: inhibitors of vaccinia virus (Venus reporter). Vaccinia virus Venus reporter expression, fluorescence. Potency, µM (series often up to 36.5 µM), for the others: top-dose activity change, negative = inhibition, actives largely listed as inhibitors. hit rate 0.46% among 330,000; calls by dose curve; tested in A549 cells; note: potency is the fitted concentration of half-maximal effect; nearly all actives have a fitted effect of over 30% in size
# HCV inhibitor: blocks hepatitis C virus; Huh7.5.1 HCVcc-Cre infection, luciferase reporter, 44 h; Potency, µM (highest dose often 41.8 µM), without a hit: top-dose activity change, negative = inhibition, actives largely listed as inhibitors; hit rate 3.4% among 340,000; AID 651820; active = well fitted inhibition curve with a large enough effect; inconclusive = small, poorly fitted or top-dose-only effect, or another doubt; inactive = no such curve, though single readings can be large or run the other way; note: potency is the fitted concentration of half-maximal effect
#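 Cells (1,000/well) were plated 4 h before compound, then infected with HCVcc-Cre virus (~0.5 moi). After 44 h further culture, infection was read as luciferase luminescence following a 15 min substrate incubation at room temperature.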
# Numbers without * were called inactive; i = inactive; u = inconclusive; x = no result given; + = active, no number; [ ] = dose if it differs, or a comment. Only some compounds are listed: those with a hit (about 7.8% of all), similar ones and a draw of the others. % is set by controls: 0 for no effect and ±100 for the full control effect.
SMILES,VACV mCherry inh,LASV entry inh,HCMV antiviral,MARV entry inh,Vaccinia Venus,HCV inhibitor
C[C@@H]1[C@H](c2ccccc2)OCCS(=O)(=O)N1Cc1cccc(C(F)(F)F)c1,-15%,x,x,x,-11%,x
COc1ccc2c(c1)OC(C)CN(CCNC(=O)c1csc(-c3cccs3)n1)C2 (stereo not given),-6%,x,x,x,14%,x
Nc1ccc2ccc(N)cc2c1,x,x,-65*,x,x,x
CC(=O)OCON[N+]([O-])=NC(C)C,-11%,x,x,x,-17%,x
COCCn1nnnc1C(c1cccs1)N1CCN(c2nc3ccccc3s2)CC1 (stereo not given),u,-29%,-31,u,-9%,u
CC1(C)S[C@@H]2[C@H](NC(=O)COc3ccccc3)C(=O)N2C1C(=O)OCC1CCCCC1 (stereo not given in full),i,x,-5,x,-6%,7%
Cn1cc(S(=O)(=O)N2CCc3ccccc32)cc1C(=O)NC(C)(C)C,i,x,-79*,x,-10%,u
COc1ccc(NS(=O)(=O)c2ccc(N3CCCC3)c(NC(=S)Nc3ccc(SC(F)F)cc3)c2)cc1,u,u,-28,u,-13%,22µM*
Oc1ccccc1C=NNC(=S)NC1CC2C=CC1C2 (stereo not given),u,x,-71*,x,u,x
O=C(Cc1cscn1)N1CCOc2ccc(CN3CCN(c4ccccn4)CC3)cc2C1,-9%,x,x,x,-2%,x
C=CCOc1ccc(C(=O)/C=C2/C(=O)Nc3ccccc32)cc1,-18%,-19%[46.1 µM],-69*,u,-22%,-20%
CCCCC(=O)N/N=C/c1ccc(-c2ccc([N+](=O)[O-])cc2)o1,-26%,-10%,u,-31%[46.1 µM],-21%,u
COc1ccc(C(=O)C(C(=O)Nc2c(C)cccc2C)N(C(=O)Cc2ccc([N+](=O)[O-])cc2)c2ccccc2)cc1 (stereo not given),x,x,-6,x,x,x
COc1cccc(C(=O)c2sc(NC(C)C)nc2N)c1,x,9%,-97*,u,7.1µM*,u
CCn1c2ccccc2c2cc(NC(=O)COC(=O)c3cc(S(N)(=O)=O)c(Cl)cc3Cl)ccc21,11µM*,19%,0,-20%[46.1 µM],u,u
Cc1cc([N+](=O)[O-])ccc1-c1ccc(/C=N/NC(=O)c2ccc(Br)o2)o1,x,x,-89*,x,x,u
C=CCOC(=O)[C@H](C#N)c1nc2ccccc2nc1N1CCC(C(=O)OCC)CC1,x,x,x,-4%,x,x
COc1ccc(CCNC(=O)C(=O)NCC2OCCN2S(=O)(=O)c2ccc(Br)cc2)cc1OC (stereo not given),i,u,20,u,-6%,u
Cc1sc2ncnc(N3CCC(C(=O)Nc4cc(C(F)(F)F)ccc4OCC(F)(F)F)CC3)c2c1C,x,x,42,x,x,7.9µM*
O=C(CSc1ncc2c(n1)-c1ccc(Cl)cc1N(Cc1ccccc1)S2(=O)=O)Nc1ccccc1C(F)(F)F,-24%,-27%[46.1 µM],8,x,-2%,x
O=C(CSc1cn(CC(=O)N2CCCC2)c2ccccc12)Nc1ccccc1C(F)(F)F,-12%,-1%[46.1 µM],u,x,-15%,x
Cc1ccccc1N=C1Nc2ccc(Cl)cc2N[C@]12C[C@H]1CCCC(=O)N3CC[C@@H](C2)[C@@H]13,i,x,x,x,-5%,x
COc1ccc2nc(NC(=O)CSc3cn[nH]n3)sc2c1,-21%,x,66,u,-7%,13µM*
COc1ccc(-n2ncc(C(=O)NCCCN3CCCCC3)c2C2CCN(C(=O)OC(C)(C)C)CC2)cc1,-16%,-17%[46.1 µM],+,x,-22%,x
COc1ccc(N(CC(=O)NCCSc2ccccn2)S(=O)(=O)c2ccc(C)cc2)cc1OC,-12%,-11%[46.1 µM],-60*,-22%[46.1 µM],-11%,-15%
SMILES,VACV mCherry inh,LASV entry inh,HCMV antiviral,MARV entry inh,Vaccinia Venus,HCV inhibitor
O=C(Nc1ccc(Oc2ccccc2)cc1)c1cnc2n(c1=O)CCS2,u,x,-86*,x,-28%,u
CC(=O)c1ccc(OCC(O)CN2CCN(CCN3C(=O)c4cccc5cccc(c45)C3=O)CC2)cc1 (stereo not given),u,u,-84*,u,u,u
CN(Cc1ccccc1N1CCCC1)C(=O)c1cc2ccccc2o1,-8%,-1%[46.1 µM],61,u,-11%,u
COc1cc(/C=N/NC(=O)c2c(C)nc3ccc(Cl)cn23)cc(OC)c1OC,-7%,-9%[46.1 µM],29,4.5µM*,-3%,u
COC(=O)c1[nH]c2cc(OC)c(OC)cc2c1/C=N/Nc1ccccc1,x,x,100,x,x,10µM*
Cc1c(C(=O)NCC2(N3CCOCC3)CCCC2)cnn1-c1nccc(-c2ccccc2F)n1,-29%,x,x,x,-20%,x
CCc1ccc2[nH]c(=O)c(CN(Cc3cccs3)Cc3nnnn3Cc3ccccc3)cc2c1,-12%,x,x,x,-30%,x
CC(C)COc1cccc(C(=O)Nc2ccc(CN3CCOCC3)cc2)c1,-12%,u,-26,u,u,3.2µM*
Cc1cccc(NC(=O)CSc2cc(C)c3ccccc3n2)c1,1%,u,-74*,2.2µM*,16%,x
Cc1ccc2cc(C3C(C#N)=C(N)Oc4c3ccc3cccnc43)c(=O)[nH]c2c1 (stereo not given),-28%,u,-103*,u,-30%,11µM*
NC(=S)n1[nH]c(-c2ccc([N+](=O)[O-])cc2)c(N=Nc2cccc([N+](=O)[O-])c2)c1=O,-23%,u,-72*,u,-8%,10µM*
COc1ccc(C(=O)/C=C2/C(=O)Nc3ccccc32)c(OC)c1,u,u,-100*,u,u,u
COc1ccccc1NC(=O)NC1CCCCCCC1,-13%,-14%[46.1 µM],u,1%[46.1 µM],-21%,-9%
O=C(Nc1ccccc1Cl)c1ccc([N+](=O)[O-])o1,u,u,-101*,13µM*,u,u
Cc1c(NS(=O)(=O)c2ccccc2)cc(C(C)C)c(O)c1S(=O)(=O)c1ccc(Cl)cc1,2%,-19%[46.1 µM],-37,11µM*,-8%,x
CC(C)C(=O)NC(c1ccccc1)c1cc([N+](=O)[O-])c2cccnc2c1O (stereo not given),u,u,-1,u,u,u
COc1ccccc1CCC(=O)Nc1cccc(S(=O)(=O)N2CCCCCC2)c1,-19%,-5%,9,-12%,u,10µM*
Cc1ccc(NC(=O)CSc2c3c(nc4ccccc24)CCCC3)cc1F,-28%,-11%[46.1 µM],-18,-2%[46.1 µM],-18%,x
CNC(=S)N/N=C(\C)c1ccc2c(c1)OCO2,-3%,x,-104*,x,-5%,-14%
